What was measured:
Experiment in all cases: PBM binding z-score (relative to random genomic background probes); higher = stronger binding; sequences stand for … in GC…GCGATTGACAGCGTAGAATGAAGG
[1] = test system: FXR:RXRa (NR concentration 270 nM, RXRa partner concentration 90 nM)
How it was run: (§1)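 Regression normalization was applied to scanned fluorescence from custom Agilent 4×180K protein-binding microarrays. Before scanning, arrays were incubated 1 h with ligand-free nuclear receptor dimers, and binding was detected with antibodies against each partner (one per run). Binding z-scores use the random background probes as reference.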

[2] = test system: LXRa:RXRa (NR concentration 270 nM, RXRa partner concentration 90 nM)
How it was run: as §1

[3] = test system: LXRa homodimer (NR concentration 270 nM)
How it was run: as §1

[4] = test system: LXRb:RXRa (NR concentration 270 nM, RXRa partner concentration 90 nM)
How it was run: as §1

[5] = test system: LXRb homodimer (NR concentration 270 nM)
How it was run: as §1

[6] = test system: PPARa:RXRa (NR concentration 270 nM, RXRa partner concentration 90 nM)
How it was run: as §1

[7] = test system: PPARg:RXRa (NR concentration 180 nM, RXRa partner concentration 90 nM)
How it was run: as §1

[8] = test system: PPARg:RXRa 270nM:90nM, anti-RXR (NR concentration 270 nM, RXRa partner concentration 90 nM)
How it was run: as §1

[9] = test system: PPARg:RXRa 30nM:10nM, anti-RXR (NR concentration 30 nM, RXRa partner concentration 10 nM)
How it was run: as §1

[10] = test system: PPARg:RXRa 90nM:30nM, anti-RXR (NR concentration 90 nM, RXRa partner concentration 30 nM)
How it was run: as §1

[11] = test system: PPARg:RXRa DBDmut IVT, anti-RXR (DBD mutation: RXRa K156A/R161A, NR concentration 270 nM, RXRa partner concentration 90 nM)
How it was run: as §1

[12] = test system: PPARg:RXRa IVT, anti-PPARg (NR concentration 270 nM, RXRa partner concentration 90 nM)
How it was run: as §1

[13] = test system: PPARg DBDmut:RXRa IVT, anti-PPARg (DBD mutation: PPARg1 K132A/R137A, NR concentration 270 nM, RXRa partner concentration 90 nM)
How it was run: as §1

[14] = test system: PPARg DBDmut IVT, anti-PPARg (DBD mutation: PPARg1 K132A/R137A, NR concentration 270 nM)
How it was run: as §1

[15] = test system: PPARg homodimer (NR concentration 180 nM)
How it was run: as §1

[16] = test system: PXR:RXRa (NR concentration 270 nM, RXRa partner concentration 90 nM)
How it was run: as §1

[17] = test system: PXR homodimer (NR concentration 270 nM)
How it was run: as §1

[18] = test system: RARa:RXR (NR concentration 270 nM, RXRa partner concentration 90 nM)
How it was run: as §1

[19] = test system: RARa homodimer (NR concentration 270 nM)
How it was run: as §1

[20] = test system: RARb:RXRa (NR concentration 270 nM, RXRa partner concentration 90 nM)
How it was run: as §1

Sequence | PBM binding z-score [1] | PBM binding z-score [2] | PBM binding z-score [3] | PBM binding z-score [4] | PBM binding z-score [5] | PBM binding z-score [6] | PBM binding z-score [7] | PBM binding z-score [8] | PBM binding z-score [9] | PBM binding z-score [10] | PBM binding z-score [11] | PBM binding z-score [12] | PBM binding z-score [13] | PBM binding z-score [14] | PBM binding z-score [15] | PBM binding z-score [16] | PBM binding z-score [17] | PBM binding z-score [18] | PBM binding z-score [19] | PBM binding z-score [20]
TCGAGTAGGTTACCAATGGGGCATACAGCTTTCT | 0.164 | 1.55 | -0.441 | 1.04 | -0.663 | 1.18 | 0.984 | 1.68 | 1.27 | 1.28 | 3.13 | 3.01 | -0.185 | -0.3 | -0.0294 | 0.327 | -0.38 | 0.453 | -0.62 | 0.89
GCAGACAGGTGAAACGCAGGTAACTAAGGGTGGC | -0.237 | 0.0308 | -0.755 | -0.289 | -0.873 | 0.88 | 0.651 | -0.421 | -0.539 | -0.453 | 0.562 | 0.741 | -0.406 | -0.735 | -0.84 | -0.388 | -0.493 | 0.156 | -0.657 | 0.531
TGAATGAGGCTAAAGATCAGGGAACGTGGCGTCG | -0.481 | -0.541 | -0.699 | -0.926 | -0.646 | 1.97 | 2.96 | 4.9 | 3.03 | 4.67 | -0.0886 | 1.02 | 0.37 | -0.283 | -0.62 | -0.523 | -0.778 | -0.214 | -0.864 | 0.177
CCGCGGAGGACAACAGGAGGTCAGAGCTGCCAGA | 1.23 | 2.08 | 1.98 | 1.49 | -0.659 | 2.17 | 0.34 | 0.0732 | -0.523 | -0.778 | 0.131 | 0.105 | -1.44 | -1.52 | 2.29 | 2.44 | 0.34 | 2.5 | 0.536 | 3.04
TCTCGAAGGACACGAAGGTCAGAGCTTTCCAGAG | 1.04 | 1.12 | -0.125 | 1.03 | -0.73 | 1.91 | 0.515 | 1.8 | 2.96 | 2.27 | 1.58 | 1.03 | -0.558 | -0.971 | 1.64 | 1.54 | 0.219 | 2.12 | 0.163 | 3.34
CCTAGCAGGCCAATCTGGCTCACTCAAGGCTTGA | -0.716 | -0.911 | -0.459 | -0.999 | -0.737 | -0.434 | -0.54 | -0.642 | -0.916 | -1.12 | 1.35 | 0.117 | -2.07 | -1.06 | -0.294 | -0.913 | -1.16 | -0.795 | -0.522 | -0.16
TGTCAAAGTTCAAAGGTAACGTCAGTATCCACAC | 7.51 | 6.72 | 4.98 | 4.84 | 1.79 | 5.79 | 8.85 | 7.88 | 5.71 | 7.79 | 0.357 | 4.74 | 1.94 | 1.89 | 4.29 | 5.89 | 3.43 | 6.36 | 0.737 | 5.36
ATTAGTTGGTCAGCTGAGGTCACACACAATTCGG | 3.77 | 3.68 | 3.19 | 3.95 | 1.13 | 3.96 | 2.32 | 2.81 | 1.44 | 2.13 | 2.22 | 3.28 | 0.989 | 1.49 | 3.67 | 5.59 | 2.59 | 4.84 | 2.74 | 3.72
